PubChem BioAssay (Tox21)
Inconclusive results are not listed. The source made the active and inactive calls. Calls come from the whole dose curve; as a rule, active = well fitted activation curve with a large enough effect in the repeat runs; inconclusive = weak or mixed curves; inactive = flat fitted curve, though single readings scatter.

test: A CellTox Green Cytotoxicity Assay to monitor cytotoxicity in HepG2 cells - 32 hour (AID 1224883); conditions: CellTox Green fluorescence; series mostly up to 76.8 µM; cytotoxicity increase: at the top concentration; note: nearly all actives have a fitted effect of over 50% in size
Source text: National Center for Advancing Translational Sciences [NCATS]
NIH Chemical Genomics Center [NCGC]
U.S. Environmental Protection Agency [EPA]
National Institutes of Environmental Health Sciences [NIEHS]
National Toxicology Program [NTP]
Cell-based models are critical for drug discovery. Determining the natural cytotoxic effects resulting from test compounds is an essential research activity. A CellTox Green Cytotoxicity Assay to monitor cytotoxicity in real time of continues cell culture during 40 hours of the compound treatment was used to screen Tox21 10K library compounds in HepG2 cells. CellTox Green Cytotoxicity Assay is a nonlytic, homogeneous, biofluorescent method to measure cytotoxicity in cell culture after experimental manipulation. The assay system uses a proprietary asymmetric cyanine dye that is excluded from viable cells but preferentially stains the dead cell's DNA. […] Viable cells produce no appreciable increases in fluorescence. Therefore, the fluorescence signal produced by the binding interaction with dead cell DNA is proportional to cytotoxicity.
The mixture of HepG2 cell suspension and reagents were dispensed at 600cells/6 ul/well in 1536-well tissue culture treated black solid bottom plates using a Multidrop dispenser. After the assay plates were incubated at a 37 C/5% CO2 incubator for 5 hours, 23 nL of compounds dissolved in DMSO, positive and negative controls was transferred to the assay plate by a pintool work station. The plates were incubated at 37 C for 40 hours. The fluorescence intensity were measured at 0h, 8h, 16h, 24h, 32h and 40h time points using ViewLux plate reader during compound treatment.
% is set by controls: 0 for no effect and ±100 for the full control effect; potency is the fitted concentration of half-maximal effect.

Row | SMILES | cytotoxicity increase | Potency
1 | CCCCC/C=C\C/C=C\CCCCCCCC(=O)NC(C)c1ccccc1 (stereo not given) | -17.4% [at 35.3 µM] (inactive) | –
2 | Nc1cccc([N+](=O)[O-])c1 | 4.09% (inactive) | –
3 | CCN(CC)c1ccc2c(-c3ccccc3C(=O)O)c3ccc(=[N+](CC)CC)cc-3oc2c1 | – | 24.5 µM (active)
4 | CCCCCCOC(=O)NC(=N)c1ccc(NCc2nc3cc(C(=O)N(CCC(=O)OCC)c4ccccn4)ccc3n2C)cc1 | – | 23.9 µM (active)
5 | CCO[Si](CCCCl)(OCC)OCC | 0.631% (inactive) | –
6 | CN(Cc1ccc(C(C)(C)C)cc1)Cc1cccc2ccccc12 | 15% [at 35.3 µM] (inactive) | –
7 | O=S(c1cc(Cl)cc(Cl)c1O)c1cc(Cl)cc(Cl)c1O | 19.5% [at 35.3 µM] (inactive) | –
8 | CCCCCCCC#N | 0.928% (inactive) | –
9 | CC(COCCO)OCCO (stereo not given) | 0.136% (inactive) | –
10 | CN(C)CCN(Cc1ccccc1)c1ccccn1 | 18% [at 35.3 µM] (inactive) | –
11 | CCN(CC)CCNC(=O)c1cc(Br)c(N)cc1OC | 5.39% [at 35.3 µM] (inactive) | –
12 | Cc1cccc(Nc2ccccc2)c1 | – | 38.9 µM (active)
13 | CC(CSC(=O)c1ccccc1)C(=O)N1C[C@@H](Sc2ccccc2)C[C@H]1C(=O)O (stereo not given in full) | -3.06% [at 15.8 µM] (inactive) | –
14 | O=C(O)c1nc(Cl)c(Cl)c(Cl)c1Cl | -5.57% (inactive) | –
15 | C[C@@H]1C[C@H]2O[C@@]3(O[C@@H]2C(C)(C)O)[C@H](O)[C@@]2(C)[C@@H]4CC[C@H]5C(C)(C)[C@@H](O[C@@H]6OC[C@@H](O)[C@H](O)[C@H]6O)CC[C@@]56C[C@@]46CC[C@]2(C)[C@@H]13 | 4.69% [at 35.3 µM] (inactive) | –
16 | O=C1CCC(=O)O1 | -7.46% (inactive) | –
17 | O=C1[C@H]2CCCC[C@H]2C(=O)N1CCCCN1CCN(c2nsc3ccccc23)CC1 | 5.41% [at 35.3 µM] (inactive) | –
18 | CC(C)Cc1ccc(C(C)C(=O)OCc2ccccn2)cc1 (stereo not given) | 11.1% [at 35.3 µM] (inactive) | –
19 | CN1CCC(N(Cc2cccs2)c2ccccc2)CC1 | – | 21.3 µM (active)
20 | Cc1ccc(C(=O)Oc2ccc(C(O)CNC(C)(C)C)cc2OC(=O)c2ccc(C)cc2)cc1 (stereo not given) | – | 19 µM (active)

Row | SMILES | cytotoxicity increase | Potency
21 | Cc1ccccc1S(=O)(=O)O | -0.624% (inactive) | –
22 | CC(C)O.CC(C)O.CCOC(=O)/C=C(\C)O.CCOC(=O)/C=C(\C)O.[Ti] | 7.58% (inactive) | –
23 | C=CCOC(=O)CCC1CCCCC1 | -0.855% (inactive) | –
24 | CCCCC(=O)OCC(=O)[C@H]1[C@H](C)C[C@H]2[C@@H]3C[C@H](F)C4=CC(=O)C=C[C@]4(C)[C@@]3(F)[C@@H](O)C[C@@]21C | -2.88% [at 35.3 µM] (inactive) | –
25 | CCOC(=O)C(O)c1ccccc1 (stereo not given) | -15.7% [at 35.3 µM] (inactive) | –
26 | CC(C)(C)OCC1CO1 (stereo not given) | -4.66% (inactive) | –
27 | CC(C)(C)Cl | 4.35% (inactive) | –
28 | CC[N+](C)(CC)CCOC(=O)C(O)(c1ccccc1)C1CCCCC1 (stereo not given) | -14.4% [at 35.3 µM] (inactive) | –
29 | CN(C)CCOC(c1ccccc1)c1ccc(Br)cc1 (stereo not given) | – | 23.9 µM (active)
30 | COc1ccc(C(=O)Nc2nc3ccccc3c(NCc3ccccc3)c2C#N)cc1 | -8.24% (inactive) | –
31 | CCCCCCCCCCO[C@@H]1O[C@H](CO)[C@@H](O)[C@H](O)[C@H]1O | 22.1% (inactive) | –
32 | Nc1ncn([C@H]2C[C@H](O)[C@@H](CO)O2)c(=O)n1 | 3.78% [at 35.3 µM] (inactive) | –
33 | CCCCCCCCCOS(=O)(=O)O | -8.58% (inactive) | –
34 | CCN(CC)CCOC(=O)C(c1ccccc1)C1CCCCC1 (stereo not given) | – | 23.9 µM (active)
35 | CCCn1cnc2c1c(=O)n(CCCCC(C)=O)c(=O)n2C | 8.37% [at 35.3 µM] (inactive) | –
36 | C[C@H](CCC(=O)O)[C@H]1CC[C@H]2[C@@H]3CC[C@@H]4C[C@H](O)CC[C@]4(C)[C@H]3C[C@H](O)[C@]12C | 22.2% (inactive) | –
37 | C#CCN(C)CCCOc1ccc(Cl)cc1Cl | – | 19 µM (active)
38 | CC(C)(CO)[N+](=O)[O-] | -5.19% (inactive) | –
39 | CCOC(=O)Cc1cccc2ccccc12 | – | 21.9 µM (active)
40 | COc1ccnc(CS(=O)c2nc3ccc(OC(F)F)cc3[nH]2)c1OC (stereo not given) | -14.2% [at 35.3 µM] (inactive) | –
